# Experimental data taken from PubChem BioAssay AID1347076 (National Center for Advancing Translational Sciences (NCATS), 2019).
# Several values for one entry are separate records, joined by “and”; a condition that tells them apart may be missing. Equal entries are not always repeated. About 13,000 (3.2%) of roughly 400,000 compounds were called active. About 18% were inconclusive and are not listed. The entries come from a sample that favours actives as a whole. Unmarked numbers belong to inactive results. Calls come from the whole dose curve; as a rule, active = well fitted cell-killing curve with a large enough effect; inconclusive = small, poorly fitted or top-dose-only effect, or effect the other way; inactive = flat fitted curve, though single readings scatter.
# Test: qHTS assay for MDR1-selective chemotherapeutics: Primary screen using the drug-selected MDR subline cells KB-V1; note: nearly all actives have a fitted effect of over 60% in size
# Settings: KB-V1 MDR cells viability, CellTiter-Glo, 72 h; series mostly up to 46.1 µM; activity change, negative = cytotoxicity: at the top concentration
# Procedure, shortened: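 Following 72 h at 37 degrees C with compound, KB-V1 cell viability was read by CellTiter-Glo luminescence, medium being phenol-red-free DMEM plus 10% FBS; concentration-response parameters came from normalized, curve-fitted qHTS data.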
# % is set by controls: 0 for no effect and ±100 for the full control effect; potency is the fitted concentration of half-maximal effect.
Structure (SMILES),"activity change, negative = cytotoxicity [%]",Potency
Cc1ccc(C)c(N2CCN(C(=O)CCCCn3c(=O)[nH]c4ccccc4c3=O)CC2)c1,–,6.51 µM (active)
O=C(NCc1cccnc1)c1cc(C2CCCCN2C(=O)CCc2ccccc2)on1 (stereo unspecified),-5.51,–
O=c1cc(CN2CCCCCCC2)c2c(ccc3ccccc32)o1,0,–
CC(C)(C)C1CCC(=O)N2CCC[C@]2(c2ccccc2)C1 (stereo partly specified),46.7,–
CC(=O)Nc1ccc2c3c(ccc([N+](=O)[O-])c13)CC2,27,–
O=C(Nc1ccc(-c2nnc(-c3ccccc3)o2)cc1)C1CCCO1 (stereo unspecified),–,8.2 µM (active)
Nc1cccc(OCCCCCOc2cccc(N)c2)c1,-6.44,–
CCCCNC(=O)Cn1c(SCc2cccc(Cl)c2)nc2ccncc21,24.9,–
CCc1nc2c(OCCOc3ccccc3)cccn2c1N(C)C(=O)c1ccccc1F,-2.19,–
COc1ccc(C(=O)N[C@H](C(=O)NCc2ccccc2)C(C)C)cc1,0,–
COc1cccc(-c2cnc3c(NC(C)=O)cc(-c4cccc(NC(C)=O)c4)cn23)c1,3.14,–
O=C1CC(c2ccc(F)cc2F)c2cc3c(cc2N1)OCO3 (stereo unspecified),0,–
CN(C)S(=O)(=O)c1cccc(NC(=O)Cc2ccsc2)c1,5.23,–
CCC(=O)N1c2ccccc2CC1C(=O)N1CCN(c2cccc(OC)c2)CC1 (stereo unspecified),-2.51,–
COc1ccc(NC(=O)CN2C(=O)NC(C)(c3ccccc3)C2=O)cn1 (stereo unspecified),19,–
O=C1CCC(=O)N1CCC(=O)N(C(=O)NC1CCCCC1)C1CCCCC1,-20.2,–
CC(C)Oc1ccc(CN2CCC2(C)C(=O)NCc2ccc(C(F)(F)F)cc2)cc1 (stereo unspecified),-8.92,–
Cc1cccc(N(Cc2ccccc2)C(=O)c2cc(S(=O)(=O)N3CCOCC3)ccc2F)c1,-12.4,–
CN(C)Cc1cn(-c2ccccc2)nc1-c1ccccc1,-7.78,–
COc1cc(OC)c(S(=O)(=O)Nc2ccccc2C(=O)O)cc1S(=O)(=O)Nc1ccccc1C(=O)O,0,–
O=CNc1cc(-c2ccc(C(=O)N3CCOCC3)cc2)cn2c(-c3ccc(F)cc3)cnc12,-18,–

Structure (SMILES),"activity change, negative = cytotoxicity [%]",Potency
CNc1cncc(-c2ccc(NS(C)(=O)=O)cc2)n1,–,5.17 µM (active)
CCC(C(=O)Nc1c(C)cccc1C)n1c(-c2cc(C)cs2)nc2ccccc21 (stereo unspecified),-20.7,–
CCc1nc2c(OCCOc3ccccc3)cccn2c1N(C)C(=O)c1ccc(OC)cc1,-18.3,–
COCCNc1ncnc2c1ncn2[C@H]1CN(Cc2ccc(OC)cc2)C[C@@H](CO)O1,3.06,–
N#CCCC(C#N)(c1cccnc1)N1CCOCC1 (stereo unspecified),26.1,–
COC(=O)c1ccc2nc(-c3ccccc3)c(Cc3ccc(OC)cc3C)n2c1,–,23.1 µM (active)
COC(=O)C(C)Oc1ccc2c(c1)O/C(=C\c1cccc(Br)c1)C2=O (stereo unspecified),12.6,–
CC(=O)c1ccc(Nc2nc(C(N)c3ccccc3)cs2)cc1 (stereo unspecified),-0.67,–
CCOc1ccc(NC(=O)Nc2cc(C)ccc2OC)cc1,–,14.6 µM (active)
CC(C)[C@H](NC(=O)c1ccccc1F)C(=O)Nc1cccc(S(=O)(=O)N2CCOCC2)c1,-24.2,–
O=C(N=C1SC2CS(=O)(=O)CC2N1Cc1ccccc1)c1ccccc1 (stereo unspecified),-2.4,–
C#C[C@]1(O)CC[C@H]2[C@@H]3CCC4=CC(=O)CC[C@@H]4[C@H]3CC[C@@]21CC,–,13 µM (active) and 7.31 µM (active)
Cc1cc([N+](=O)[O-])ccc1NC(=O)C1CCCO1 (stereo unspecified),-0.842,–
CC(C)Oc1ccc(CCC(=O)NNC(=S)NCc2ccccc2)cc1,0,–
O=C(C=CC(=O)Nc1ccc(F)cc1F)Nc1ccc(F)cc1F,1.29,–
Cc1ccc(C)c2[nH]c(=O)c(CN(Cc3cccnc3)C(=S)NCc3ccco3)cc12,-4.35,–
CCN(CC)C(=O)C1=C(C)N(Cc2ccc(F)cc2)C(=O)C(CC(=O)NC2CCCC2)C1 (stereo unspecified),0,–
O=C(CN1CCN(S(=O)(=O)c2ccc(Cl)s2)CC1)NCc1ccc(Cl)cc1,–,3.66 µM (active)
CCOC(=O)c1ccc(-c2ccc3ncnc(N(C)Cc4sccc4C)c3c2)o1,-3.7,–
Cc1cc(C)cc(Nc2ncnc3onc(-c4ccc(F)cc4)c23)c1,-3.6,–
O=C(Cn1nnc(-c2ccccc2)n1)NC(=O)NC1CCCC1,-1.79,–

Structure (SMILES),"activity change, negative = cytotoxicity [%]",Potency
COc1ccc(-c2c(C)c3ccc(O)c(CN4CCN(C)CC4)c3oc2=O)cc1OC,1.72,–
N#Cc1ccc(C2N=C(c3ccccc3)NO2)cc1 (stereo unspecified),–,18.4 µM (active)
CCOC(=O)c1ccc(NC(=O)Cn2cnc3cc(C)c(C)cc32)cc1,10.5,–
CCN1CCN(c2ccc([N+](=O)[O-])cc2C(=O)c2ccc(Cl)cc2)CC1,–,23.1 µM (active)
Cn1cccc1/C=N/NC(=O)CNc1cccc2ccccc12,-5.81,–
CCOc1cc(/C=N/O)ccc1OCc1ccccc1F,0.0138,–
O=C(Nc1cccn(Cc2c(Cl)cccc2Cl)c1=O)c1ccc(Cl)cc1,–,3.66 µM (active)
O=C(C[C@H]1C[C@@H]2c3cc(NC(=O)C4CCC4)ccc3O[C@@H]2[C@H](CO)O1)NC1CCCCC1,10.9,–
CN(C(=O)COc1ncnc2c1cnn2-c1ccccc1)C1CCCCC1,–,9.2 µM (active)
COc1ccccc1NC(=O)C(CC(=O)O)Cc1cc(C)cc(C)c1 (stereo unspecified),22.5,–
OC[C@@H]1CN(Cc2cccs2)C[C@H](n2cnc3c(NC4CCCC4)ncnc32)O1,2.36,–
O=C(Nc1ccc2c(c1)[C@@H]1C[C@@H](CC(=O)N3CCCCC3)O[C@@H](CO)[C@@H]1O2)NC1CCCCC1,3.39,–
Cc1ccc(F)c(S(=O)(=O)NC(=O)C2(C)CCN2C(=O)CCc2cccs2)c1 (stereo unspecified),2.1,–
Cc1ccc(Cl)cc1-n1ncc2c(N3CCC(C(N)=O)CC3)ncnc21,0,–
Cc1cccc(N2CCN(S(=O)(=O)c3ccc4[nH]c5c(c4c3)CCCCC5)CC2)c1C,-22.5,–
Cc1cccc(Nc2nc(-c3ccccc3)cs2)n1,3.01,–
COc1ccc(Cl)cc1C(=O)Nc1ccc(N(C)C(C)=O)cc1,–,16.4 µM (active)
C=C1C(=O)OC2C1CCC(C)=CCCC1(C)OC21 (stereo unspecified),-25.5,–
CC1(C(=O)Nc2cccc3c2CCCC3)CCN1C(=O)C1(c2ccccc2)CC1 (stereo unspecified),-0.882,–
